EPAC2 antag – human EPAC2 antagonism, validation | hit rate 1.7% among 16,000 | Potency, µM (titrated, usually from 112 µM), for the others: at the highest dose activity, negative = inhibition, actives largely listed as inhibitors | EPAC2 Rap1B BODIPY-GDP exchange, fluorescence | Q8WZA2;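 note: 100% = activation by cAMP agonist control; nearly all actives have a fitted effect of over 40% in size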
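Fluorescent exchange read-out: 100 nM EPAC2 with 250 nM RAP1B–BODIPY-GDP and 50 uM GDP; BODIPY-GDP release lowers fluorescence. Read at 480/540 nm every 5 min for 30 min at room temperature; normalized to 6.5 mM cAMP.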
EPAC1 agonist – validation of human EPAC1 agonists; O95398; EPAC1 Rap1b BODIPY-GDP exchange, fluorescence; Potency, µM, for inactives: max response, positive = active, usual class: activators; hit rate 1% among 16,000; note: nearly all actives have a fitted effect of over 70% in size
Target sequence (O95398 whole entry, looked up): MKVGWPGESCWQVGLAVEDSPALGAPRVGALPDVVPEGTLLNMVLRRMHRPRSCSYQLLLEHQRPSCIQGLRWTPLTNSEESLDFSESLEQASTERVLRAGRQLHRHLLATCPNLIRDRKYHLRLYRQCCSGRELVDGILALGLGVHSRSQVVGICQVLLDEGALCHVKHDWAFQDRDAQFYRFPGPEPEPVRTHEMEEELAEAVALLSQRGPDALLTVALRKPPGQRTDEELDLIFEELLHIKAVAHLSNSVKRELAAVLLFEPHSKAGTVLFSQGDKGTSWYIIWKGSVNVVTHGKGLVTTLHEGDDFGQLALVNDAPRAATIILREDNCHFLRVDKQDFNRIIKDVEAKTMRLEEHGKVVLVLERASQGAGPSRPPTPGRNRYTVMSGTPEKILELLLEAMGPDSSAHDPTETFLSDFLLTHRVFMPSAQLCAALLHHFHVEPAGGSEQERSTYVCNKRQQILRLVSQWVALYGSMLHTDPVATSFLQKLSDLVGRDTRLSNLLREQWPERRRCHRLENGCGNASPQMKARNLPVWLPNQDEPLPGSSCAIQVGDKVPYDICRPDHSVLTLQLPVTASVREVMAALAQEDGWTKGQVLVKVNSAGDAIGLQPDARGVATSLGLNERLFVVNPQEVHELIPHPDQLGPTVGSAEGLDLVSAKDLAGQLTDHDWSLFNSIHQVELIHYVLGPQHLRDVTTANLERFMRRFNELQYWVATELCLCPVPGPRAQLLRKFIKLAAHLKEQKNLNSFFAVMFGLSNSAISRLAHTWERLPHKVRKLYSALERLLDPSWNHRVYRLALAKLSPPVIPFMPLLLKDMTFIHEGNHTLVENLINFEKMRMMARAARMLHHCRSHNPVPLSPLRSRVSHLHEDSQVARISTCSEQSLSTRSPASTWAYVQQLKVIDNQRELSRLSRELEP
The depositor's hits bear a star; ! = a repeat was not active; [ ] = another dose, or the depositor's remark. Rows were chosen to be rich in hits. Some 3.1% of all compounds tested hit in one or more screens of this group. Calls come from the whole dose curve; as a rule, active = well fitted curve in the direction sought with a large enough effect; inconclusive = small, poorly fitted or top-dose-only effect, or another doubt; inactive = no such curve, though single readings can be large; an effect the other way counts as inactive or inconclusive. Unless noted, % is set by controls: 0 for no effect and ±100 for the full control effect; potency is the fitted concentration of half-maximal effect.

`COc1ccc(-c2nc3cnc(N4CCNCC4)nc3n(Cc3cccc(OC)c3)c2=O)cc1` gave EPAC2 antag -98.1% and EPAC1 agonist inconclusive.
Screening CN1CCN(c2nc(-c3ccc(N(C)C)cc3)nc3ccccc23)CC1 returned EPAC2 antag -3.9% and EPAC1 agonist -7.9%.
`CO[C@H]1C=CO[C@@]2(C)Oc3c(C)c(O)c4c(O)c(c5c(c4c3C2=O)=NC2(CCN(CC(C)C)CC2)N=5)NC(=O)/C(C)=C\C=C/[C@H](C)[C@H](O)[C@@H](C)[C@@H](O)[C@@H](C)[C@H](OC(C)=O)[C@@H]1C` gave EPAC2 antag inconclusive and EPAC1 agonist -31.2%.
Screening COc1cc(-c2coc3cc(OCc4ccccc4)c(OC)c(O)c3c2=O)cc(O)c1OC returned EPAC2 antag -18.4% and EPAC1 agonist 112µM*.
Screening COc1cc(OC)c(/C=C/c2ccc3ccccc3n2)c(OC)c1 returned EPAC2 antag -8.0% and EPAC1 agonist inconclusive.
Screening CO[C@@H]1[C@@H](O[C@@H]2O[C@H](C)[C@@H](O[C@H]3C[C@@](C)(O)[C@@H](OC(=O)CC(C)C)[C@H](C)O3)[C@H](N(C)C)[C@H]2O)[C@@H](CC=O)C[C@@H](C)[C@@H](O)/C=C/C=C/C[C@@H](C)OC(=O)C[C@H]1O returned EPAC2 antag -4.4% and EPAC1 agonist 0.4%.
Cc1noc(C)c1-c1nc(N(C)Cc2ccco2)c2ccccc2n1 was read as EPAC2 antag 20µM* and EPAC1 agonist inconclusive.
For CN1CCN(c2ncc3nc(-c4cn(C)c5ccccc45)c(=O)n(CCc4ccccc4)c3n2)CC1 the results were EPAC2 antag -25.0% and EPAC1 agonist -6.7%.
For COCc1ccc(C(=O)N2CCOc3ccc(CN4CCN(c5ccc(F)cc5)CC4)cc3C2)o1 the results were EPAC2 antag -8.2% and EPAC1 agonist -11.7%.
For O=C(c1csnn1)N1CCC2(CC1)CN(c1ccccc1)C2 the results were EPAC2 antag -9.1% and EPAC1 agonist -38.1%.
CCCCC/C=C\C/C=C\C/C=C\C/C=C\CCCCCC(=O)O was read as EPAC2 antag -27.7%[11.4 µM] and EPAC1 agonist -14.5%.
`Cc1nc2ccccc2nc1CN1CCOc2ccc(C(C)(O)COc3ccccc3)cc2C1` (stereo unspecified) gave EPAC2 antag -26.2% and EPAC1 agonist 21.9%.
For CN1CCN(c2ncc3nc(-c4cn(C)c5ccccc45)c(=O)n(CCC#N)c3n2)CC1 the results were EPAC2 antag 89.6% and EPAC1 agonist 112µM*.
Screening OC1(c2cccnc2)CCN(Cc2ccc3c(c2)CN(Cc2cc4ccccc4s2)CCO3)CC1 returned EPAC2 antag -43.1% and EPAC1 agonist inconclusive.
FC(F)(F)C(Cl)Br (stereo unspecified) was read as EPAC2 antag -18.5% and EPAC1 agonist -43.2%.
Screening COc1ccc(C(=O)N2CCC[C@@]3(CCN(Cc4cc(C(F)(F)F)cc(C(F)(F)F)c4)C3)C2)cc1 returned EPAC2 antag 14.1µM* and EPAC1 agonist -109.0%.
For CCOC(=O)N1CCN(Cc2ccc3c(c2)CN(C(=O)c2ccc4ncccc4c2)CCO3)CC1 the results were EPAC2 antag -10.8% and EPAC1 agonist 1.5%.
CCC(C)[C@H]1COCCS(=O)(=O)N1Cc1ccccc1F (stereo partly specified) was read as EPAC2 antag inconclusive and EPAC1 agonist -51.5%.
`CCCCCCCCCCCCCC[N+](C)(C)Cc1ccccc1` gave EPAC2 antag 7.7% and EPAC1 agonist -36.2%.
Cc1cnc(SCc2ccccn2)nc1C1CCCN(C(=O)c2cccc(-c3cccc(F)c3)c2)C1 (stereo unspecified) was read as EPAC2 antag inconclusive and EPAC1 agonist 14.7%.
For Cc1cnc(SCc2ccccn2)nc1C1CCCN(C(=O)c2noc3c2CCCC3)C1 (stereo unspecified) the results were EPAC2 antag inconclusive and EPAC1 agonist -10.8%.
COc1ccccc1C(=O)N[C@@H]1c2ccccc2C2(CCN(Cc3c(O)cccc3OC)CC2)[C@H]1O was read as EPAC2 antag -10.3% and EPAC1 agonist -4.9%.
`CC[C@H](C)[C@H]1O[C@]2(CC[C@@H]1C)C[C@@H]1C[C@@H](C/C=C(\C)[C@@H](O[C@H]3C[C@H](OC)[C@@H](O[C@H]4C[C@H](OC)[C@@H](O)[C@H](C)O4)[C@H](C)O3)[C@@H](C)/C=C/C=C3\CO[C@@H]4[C@H](O)C(C)=C[C@@H](C(=O)O1)[C@]34O)O2` gave EPAC2 antag -15.6% and EPAC1 agonist -57.8%.
`CN(Cc1ccco1)c1nc(-c2ccoc2)nc2ccccc12` gave EPAC2 antag 25.1µM* and EPAC1 agonist inconclusive.
`COC(=O)Nc1nc2ccc(C(=O)c3cccs3)cc2[nH]1` gave EPAC2 antag 79.4µM*! and EPAC1 agonist -2.6%.
For COC(=O)C1=C(C)NC(C)=C(C(=O)OCCCN2CCC(c3ccccc3)(c3ccccc3)CC2)C1c1cccc([N+](=O)[O-])c1 (stereo unspecified) the results were EPAC2 antag -8.9% and EPAC1 agonist 112µM*!.
For Cc1nc(NCc2c(C)nn(C)c2Cl)sc1-c1ccn(CC2COc3ccccc3O2)n1 (stereo unspecified) the results were EPAC2 antag inconclusive and EPAC1 agonist 5.8%.
Screening CC(C)[C@H]1COCCS(=O)(=O)N1Cc1ccc(Cl)cc1 returned EPAC2 antag inconclusive and EPAC1 agonist -49.1%.
O=C1O/C(=C/Br)CCC1c1cccc2ccccc12 (stereo unspecified) was read as EPAC2 antag 3.98µM* and EPAC1 agonist -0.8%.
`COc1cc(CNc2nc(C)c(-c3ccn(C4Cc5ccccc5C4)n3)s2)cc2c1OCO2` gave EPAC2 antag -12.0% and EPAC1 agonist inconclusive.
Screening CC1=C(CC(=O)O)c2cc(F)ccc2/C1=C\c1ccc(S(C)(=O)=O)cc1 returned EPAC2 antag 16.3% and EPAC1 agonist 9.4%.
O=C1CC(c2ccc(O)cc2)Oc2ccccc21 (stereo unspecified) was read as EPAC2 antag inconclusive and EPAC1 agonist -12.4%.
COCCn1c(=O)c(CCc2ccccc2)nc2cnc(Nc3ccccc3)nc21 was read as EPAC2 antag -11.8% and EPAC1 agonist -21.2%.
For CCC1(C2CCN(C(=O)c3coc4c3C(=O)CCC4)CC2)NC(=O)N(CCc2scnc2C)C1=O (stereo unspecified) the results were EPAC2 antag -7.5% and EPAC1 agonist -6.2%.
For CS(=O)(=O)c1ccc(-c2cc(Br)sc2-c2ccc(F)cc2)cc1 the results were EPAC2 antag 39.8µM* and EPAC1 agonist 21.8%.
Screening CC(=O)Oc1ccc(C(c2ccc(OC(C)=O)cc2)c2ccccn2)cc1 returned EPAC2 antag 17.8µM* and EPAC1 agonist -44.1%.
CNC(=O)[C@@H]1C[C@@H](NCc2cccc(Oc3ccccc3)c2)CN1C(C)C was read as EPAC2 antag -15.0% and EPAC1 agonist -17.4%.
S=C(S)OC1CC2CC1C1CCCC21 (stereo unspecified) was read as EPAC2 antag -27.9% and EPAC1 agonist -1.5%.
Screening Cc1onc(-c2ccc3c(c2)OCO3)c1-c1ccc2[nH]ccc2c1 returned EPAC2 antag inconclusive and EPAC1 agonist 100µM*.
O=C1C=CC(=C(c2ccc(O)cc2)c2ccc(O)cc2)C=C1 was read as EPAC2 antag inconclusive and EPAC1 agonist 100µM*.
CCC(=O)O[C@H]1[C@H](O[C@@H]2[C@@H](C)[C@H](O[C@H]3C[C@@](C)(OC)[C@@H](O)[C@H](C)O3)[C@@H](C)C(=O)O[C@H](CC)[C@@](C)(O)[C@H](O)[C@@H](C)C(=O)[C@H](C)C[C@@]2(C)O)O[C@H](C)C[C@@H]1N(C)C was read as EPAC2 antag 31.6µM* and EPAC1 agonist -69.6%.
Screening COC(=O)C1=C(C)NC(C)=C([N+](=O)[O-])[C@@H]1c1ccccc1C(F)(F)F returned EPAC2 antag 39.8µM* and EPAC1 agonist -14.2%.
For COc1ccc(C(Cl)=C(c2ccc(OC)cc2)c2ccc(OC)cc2)cc1 the results were EPAC2 antag 3.16µM*! and EPAC1 agonist inconclusive.

High-throughput results from PubChem.
